# PLAP act: human PLAP activation; P05187; purified PLAP enzyme, luminescent substrate read-out; stronger effect = higher value; activation fold at 20 µM; 96,000 tested, 1.2% active; AID 696; in the data active means activation fold above about 2
# Target sequence (P05187 whole entry, looked up): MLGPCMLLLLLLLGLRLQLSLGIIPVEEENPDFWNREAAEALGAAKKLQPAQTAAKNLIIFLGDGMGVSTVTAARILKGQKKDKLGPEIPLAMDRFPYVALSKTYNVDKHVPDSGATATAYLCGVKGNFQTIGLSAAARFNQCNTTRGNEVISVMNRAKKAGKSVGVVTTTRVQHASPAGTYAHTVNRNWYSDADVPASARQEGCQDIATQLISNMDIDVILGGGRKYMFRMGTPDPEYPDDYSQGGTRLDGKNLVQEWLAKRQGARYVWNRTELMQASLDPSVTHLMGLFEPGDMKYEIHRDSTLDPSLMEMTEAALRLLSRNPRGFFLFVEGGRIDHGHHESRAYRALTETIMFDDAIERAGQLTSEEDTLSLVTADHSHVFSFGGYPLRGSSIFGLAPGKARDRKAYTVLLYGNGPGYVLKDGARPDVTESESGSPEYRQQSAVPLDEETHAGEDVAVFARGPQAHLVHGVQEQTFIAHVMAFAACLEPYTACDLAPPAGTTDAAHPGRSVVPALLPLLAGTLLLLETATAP
# CYP2C19 inhib: human CYP2C19 inhibition | P33261 | CYP2C19 Supersomes, luciferin-H EGE luminescence, 30 min | inhibition, % at 5 µM | 96,000 tested, 21% active;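 active means CYP2C19 inhibition above a set limit at 5 µM in the primary screen, cut at about 50% in these data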;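 further: plate controls were negative control wells for no effect and 2.5 mM tranylcypromine positive control for full effect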
# CYP2C19 act: activators of human cytochrome P450 2C19 | P33261 | recombinant CYP2C19, luciferin-H EGE luminescence; stronger effect = higher value; 0 = fully inhibited enzyme, 1 = untreated enzyme | activation factor at 5 µM | 96,000 tested, under 10 active;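 active means activation factor of at least 2 at 5 µM in the primary screen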;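 further: 0 = wells with 2.5 mM tranylcypromine and 1 = vehicle-only wells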
# CYP2C9 inhib: inhibitors of human CYP2C9; CYP2C9 Supersomes, luciferin-H conversion, luminescence; inhibition, % at 5 µM; 96,000 tested, 20% active; P11712;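 active means blocking of liver enzyme CYP2C9 beyond about 50% at 5 µM, limit read from the data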
# CYP2C9 activ: CYP2C9 (human) activation | P11712 | recombinant CYP2C9, luciferin-H conversion, luminescence; stronger effect = higher value; factor 1 = untreated enzyme, 0 = blocked | activation factor at 5 µM | 96,000 tested, 1.4% active;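 active means activation factor of 2 or more for CYP2C9 at a 5 µM dose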;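 further: 0 = sulfaphenazole-blocked wells and 1 = vehicle-only wells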
# Starred values were filed as active, the others as inactive; · = no result given. Rows were chosen to be rich in hits. Some 31% of all compounds tested hit in one or more screens of this group.
SMILES,PLAP act,CYP2C19 inhib,CYP2C19 act,CYP2C9 inhib,CYP2C9 activ
CCOC(=O)C(C)n1ncn2cccc2c1=O (centres undefined),1,-9.2,1.1,-6.6,1.1
Nc1ccc(-c2ccc(N)cc2C(F)(F)F)c(C(F)(F)F)c1,0.6,79.3*,0.2,59.6*,0.4
COc1ccccc1NC(=O)c1oc2ccc(C)cc2c1C,1,3.9,1,-103.1,2*
Cn1ncc(Cl)c1C(=O)Nc1cccnc1,1,2.7,1,17.5,0.8
COc1cc2c(cc1OC)CN(Cc1cc(=O)n3cc(C)ccc3n1)CC2,1.1,4.9,1,28.4,0.7
CCCCn1nc2cc(C(=O)NCc3ccc4c(c3)OCO4)ccc2c1OCC,1.4,59.3*,0.4,65.7*,0.3
O=C(/C=C/c1ccc2c(c1)OCO2)Nc1nc(-c2ccccc2)cs1,0.9,58.9*,0.4,74.0*,0.3
Cc1ccc(C)c(C(=O)NCCN(C)C)c1,0.9,0.5,1,-8.5,1.1
COc1ccc(N2CCN(C(=O)CCCSc3nc4ccccc4[nH]3)CC2)cc1,1.7,40.6,0.6,-22.5,1.2
O=C(C1CCN(S(=O)(=O)c2cccc3cccnc23)CC1)N1CCCC1,1.3,35.8,0.6,-163.0,2.6*
COc1cccc(CNC(=O)Cn2cccc2)c1,1.3,45.8,0.5,22.1,0.8
C/C(=N\NC(N)=O)c1ccc(Cl)cc1,1.1,14.6,0.9,15.7,0.8
Cc1ccc(NC(=O)COS(=O)c2ccc(C)cc2)cc1 (centres undefined),0.9,31.6,0.7,43.5,0.6
CCCCN(CC(=O)Nc1c(C)cccc1CC)C(=O)SCC,1.1,70.8*,0.3,48.9,0.5
CC(C)(C)Nc1nc(SCc2ccccc2)nc(N2CCOCC2)n1,1.4,74.7*,0.3,96.6*,0
COc1ccc(/C=C/C(=O)Nc2cc(C(F)(F)F)ccc2Cl)cc1,0.9,8.7,0.9,-102.6,2*
CCOC(=O)C1=C(CC)NC2=C(C(=O)CCC2)C1c1ccc(OC)c(OC)c1 (centres undefined),1,50.1*,0.5,1.5,1
COC(=O)Nc1ccc2c(c1)N(C(=O)CCN1CCN3CCCC3C1)c1ccccc1S2 (centres undefined),1.2,-2.8,1,9.6,0.9
COCCSc1nnc(NC(=O)C(C)(C)C)s1,1.1,19.1,0.8,4.0,1
COc1cc(NC(=O)Cn2nc(C(F)(F)F)c3c2CCCC3)cc(OC)c1OC,1.6,16.4,0.8,11.7,0.9
Cc1cccnc1NC(=O)c1ccc2nc(N)sc2c1,1,5.9,0.9,22.5,0.8
COc1ccc(-c2ccnc3nc(-n4cccc4)nn23)cc1,1,25.7,0.7,51.3*,0.5
CCOC(=O)c1c(COC(=O)c2ccco2)nc2ccccc2[n+]1[O-],0.9,13.9,0.9,19.4,0.8
Cc1ccc(N(C(C)C(=O)Nc2ccccc2C(=O)N2CCOCC2)S(C)(=O)=O)cc1C (centres undefined),0.9,20.5,0.8,17.0,0.8
CCc1nn(C(C)C(=O)N2CCc3ccccc3C2)c(=O)c2cc3occc3n12 (centres undefined),1.5,93.9*,0.1,60.7*,0.4
SMILES,PLAP act,CYP2C19 inhib,CYP2C19 act,CYP2C9 inhib,CYP2C9 activ
C=CCn1c(-c2cccnc2Cl)nc2cc(Cl)c(Cl)cc21,1.3,43.0,0.6,57.1*,0.4
CCCc1cc(=O)[nH]c(Nc2ccc(OC)c(Cl)c2)n1,1,12.6,0.9,72.4*,0.3
COc1cc(NS(=O)(=O)c2ccc3c(c2)oc(=O)n3C)cc(OC)c1OC,0.8,46.3,0.5,70.8*,0.3
COc1cccc(S(=O)(=O)N2CCN(c3ccccc3F)CC2)c1,1,74.1*,0.3,66.6*,0.3
CSc1ccc(/C=N/n2c(C)cc(C)cc2=O)cc1,0.9,1.4,1,-15.5,1.2
COc1ccc(C2C(C(=O)NCCN3CCOCC3)c3ccccc3C(=O)N2C)cc1OC (centres undefined),1.1,-6.9,1.1,13.8,0.9
O=C(Nc1nccs1)C1(S(=O)(=O)c2ccc(Cl)cc2)CC1,1.1,38.4,0.6,34.5,0.7
COc1ccccc1C(=O)N1CCN=C1c1ccccc1,0.9,33.1,0.7,-70.4,1.7
O=C(Nc1ccc2c(c1)oc1ccc(S(=O)(=O)N3CCCC3)cc12)C1CC1,1,22.9,0.8,53.0*,0.5
CCn1c2ccccc2c2cc(CN3CCN(C(=O)c4ccco4)CC3)ccc21,1.5,26.3,0.7,25.8,0.7
O=S(=O)(c1ccc2c(c1)OCCO2)N(Cc1ccc(F)cc1)Cc1nnc(-c2cccs2)o1,1.1,33.1,0.7,86.9*,0.1
Oc1c(CN2CCCCC2)cc(Br)c2cccnc12,1.6,-2.0,1,8.8,0.9
C=CCNc1nnc(SC2CC(=O)N(c3ccc(OC)cc3)C2=O)s1 (centres undefined),1,34.8,0.7,-2.9,1
COC(=O)c1ccc(Cl)c(NS(=O)(=O)c2ccc3c(c2)OCCO3)c1,1.1,86.8*,0.1,37.1,0.6
Cc1ccc(S(=O)(=O)N(C)CC(=O)N2CCCc3ccccc32)cc1,1.1,29.5,0.7,-172.4,2.7*
O=C(CCCOc1ccccc1)Nc1nncs1,1.3,97.0*,0,82.6*,0.2
COC(=O)c1ccc(OC)c(CSc2nnc(COc3ccccc3)o2)c1,0.8,38.3,0.6,38.5,0.6
O=C(NC(=Nc1ccccc1)N1CCOCC1)Nc1ccccc1,1,54.7*,0.5,56.4*,0.4
O=C(OC(C(=O)NC1CCCC1)c1ccccn1)c1cccs1 (centres undefined),1,5.9,0.9,-0.4,1
O=C(COc1ccccc1)Nc1sc2c(c1C(=O)NCc1cccnc1)CCCC2,1,6.8,0.9,95.7*,0
CC(=O)N1N=C(c2cccc([N+](=O)[O-])c2)OC1c1ccc(Cl)cc1Cl (centres undefined),1,73.3*,0.3,77.7*,0.2
O=C(Nc1ccccc1)N1C(=O)C2(OCCO2)c2ccccc21,0.9,-8.2,1.1,-21.3,1.2
CCOc1cc(NS(=O)(=O)c2ccc(NC(C)=O)cc2)c(OCC)cc1NC(=O)C(C)C,0.9,-5.4,1.1,39.5,0.6
COc1ccc(C(=O)Nn2c(SCC(=O)NC3CCCC3)nc3ccccc3c2=O)cc1,0.9,-1.9,1,18.4,0.8
C=CCNc1nc(-c2ccc(Cl)cc2)cs1,1,32.4,0.7,1.0,1
COCCCn1c(-c2ccccc2)nc2ccccc2c1=O,0.8,13.2,0.9,13.8,0.9
CCOc1ccc(-c2[nH]ncc2-c2ccc(OC)c(OC)c2)c(O)c1,2.7*,83.7*,0.2,84.3*,0.2
COCCCn1c(SCC(=O)N2CCCC(C)C2)nnc1-c1ccco1 (centres undefined),1.3,25.2,0.7,20.1,0.8

# Screening data: PubChem BioAssay, Sanford-Burnham Center for Chemical Genomics
